From the supplement of paper PMC10849652
Targets with a hit are over-represented here; the source holds about 8,800 in all. About 0.5% of all pairs of compound and target were hits. Values without a mark were called inactive.

Tests used:
Assay in all cases: log2 fold change, soluble protein after heating vs DMSO (PISA); higher = thermal stabilisation; K562 lysate, 10 uM; active = over 0.2 and 3.5 SD of the protein, either way, in both replicates (recomputed)
pictilisib = compound: CS(=O)(=O)N1CCN(Cc2cc3nc(-c4cccc5[nH]ncc45)nc(N4CCOCC4)c3s2)CC1 [pictilisib]
Procedure, shortened: (§1)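 A 30 min treatment with 10 μM compound was applied to crude K562 extract at 1 mg/mL protein in PBS pH 7.4 with 1 mM MgCl2. Heating for 3 min spanned 48°C-58°C, after which aliquots were pooled, adjusted to 0.5% NP-40 at 4°C and spun at 21,000xg for 90 min. TMTpro 16plex LC-MS/MS of the supernatant, with channel sums equalised, gave values recorded as log-two fold change in thermal stability against solvent controls, from duplicates.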

crizotinib = compound: C[C@@H](Oc1cc(-c2cnn(C3CCNCC3)c2)cnc1N)c1c(Cl)ccc(F)c1Cl [crizotinib]
Procedure, shortened: as §1

[1] = compound: C[C@H](C1=CC=C(C=C1)C(=O)NC2=C3C=CNC3=NC=C2)N
Procedure, shortened: as §1

duvelisib = compound: C[C@H](Nc1ncnc2nc[nH]c12)c1cc2cccc(Cl)c2c(=O)n1-c1ccccc1 [duvelisib]
Procedure, shortened: as §1

gandotinib = compound: Cc1cc(Nc2cc(CN3CCOCC3)c3nc(C)c(Cc4ccc(Cl)cc4F)n3n2)n[nH]1 [gandotinib]
Procedure, shortened: as §1

tozasertib = compound: Cc1cc(Nc2cc(N3CCN(C)CC3)nc(Sc3ccc(NC(=O)C4CC4)cc3)n2)n[nH]1 [tozasertib]
Procedure, shortened: as §1

doramapimod = compound: Cc1ccc(-n2nc(C(C)(C)C)cc2NC(=O)Nc2ccc(OCCN3CCOCC3)c3ccccc23)cc1 [doramapimod]
Procedure, shortened: as §1

bafetinib = compound: Cc1ccc(NC(=O)c2ccc(CN3CC[C@H](N(C)C)C3)c(C(F)(F)F)c2)cc1Nc1nccc(-c2cncnc2)n1 [bafetinib]
Procedure, shortened: as §1

[2] = compound: Cc1cccc(CC(=O)N2CCc3c2ccc(-c2cn(C)c4ncnc(N)c24)c3F)n1
Procedure, shortened: as §1

nilotinib = compound: Cc1cn(-c2cc(NC(=O)c3ccc(C)c(Nc4nccc(-c5cccnc5)n4)c3)cc(C(F)(F)F)c2)cn1 [nilotinib]
Procedure, shortened: as §1

[3] = compound: Cc1nc(Nc2n[nH]c3c2CN(C(=O)N[C@H](CN(C)C)c2ccccc2)C3(C)C)c2sccc2n1
Procedure, shortened: as §1

dasatinib = compound: Cc1nc(Nc2ncc(C(=O)Nc3c(C)cccc3Cl)s2)cc(N2CCN(CCO)CC2)n1 [dasatinib]
Procedure, shortened: as §1

[4] = compound: Cc1ncc(-c2ccnc(Nc3ccc(S(C)(=O)=O)cc3)n2)n1C(C)C
Procedure, shortened: as §1

[5] = compound: Cn1cc(-c2ccc3c(c2)CCN3C(=O)Cc2cccc(C(F)(F)F)c2)c2c(N)ncnc21
Procedure, shortened: as §1

quisinostat = compound: Cn1cc(CNCC2CCN(c3ncc(C(=O)NO)cn3)CC2)c2ccccc21 [quisinostat]
Procedure, shortened: as §1

tipifarnib = compound: Cn1cncc1[C@@](N)(c1ccc(Cl)cc1)c1ccc2c(c1)c(-c1cccc(Cl)c1)cc(=O)n2C [tipifarnib]
Procedure, shortened: as §1

[6] = compound: NC(=O)Nc1cc(-c2cccc(F)c2)sc1C(=O)N[C@H]1CCCNC1
Procedure, shortened: as §1

[7] = compound: NC1(c2ccc(-c3nc4ccn5c(=O)[nH]nc5c4cc3-c3ccccc3)cc2)CCC1
Procedure, shortened: as §1

lapatinib = compound: CS(=O)(=O)CCNCc1ccc(-c2ccc3ncnc(Nc4ccc(OCc5cccc(F)c5)c(Cl)c4)c3c2)o1 [lapatinib]
Procedure, shortened: as §1

[8] = compound: NC(=O)c1cnc(N[C@@H]2CCCC[C@@H]2N)nc1Nc1cccc(-n2nccn2)c1
Procedure, shortened: as §1

UniProt Q9BRD0, sequence (Q9BRD0 whole entry, looked up): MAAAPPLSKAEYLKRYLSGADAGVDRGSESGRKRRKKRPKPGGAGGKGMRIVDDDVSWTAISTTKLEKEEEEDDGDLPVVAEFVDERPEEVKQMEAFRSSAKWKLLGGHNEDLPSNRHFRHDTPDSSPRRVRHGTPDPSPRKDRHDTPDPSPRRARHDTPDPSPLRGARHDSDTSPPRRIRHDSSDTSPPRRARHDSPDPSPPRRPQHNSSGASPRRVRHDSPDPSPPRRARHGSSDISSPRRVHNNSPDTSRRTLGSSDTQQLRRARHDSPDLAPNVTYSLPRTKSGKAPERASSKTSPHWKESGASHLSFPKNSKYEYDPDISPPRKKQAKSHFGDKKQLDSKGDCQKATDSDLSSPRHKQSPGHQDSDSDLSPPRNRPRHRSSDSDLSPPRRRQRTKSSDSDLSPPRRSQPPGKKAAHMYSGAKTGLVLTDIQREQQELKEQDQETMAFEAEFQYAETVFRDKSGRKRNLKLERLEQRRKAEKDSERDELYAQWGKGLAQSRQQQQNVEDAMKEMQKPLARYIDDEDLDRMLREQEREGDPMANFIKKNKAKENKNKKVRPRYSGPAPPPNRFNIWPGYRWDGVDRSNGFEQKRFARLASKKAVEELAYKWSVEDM
UniProt O43303, sequence (O43303 whole entry, looked up): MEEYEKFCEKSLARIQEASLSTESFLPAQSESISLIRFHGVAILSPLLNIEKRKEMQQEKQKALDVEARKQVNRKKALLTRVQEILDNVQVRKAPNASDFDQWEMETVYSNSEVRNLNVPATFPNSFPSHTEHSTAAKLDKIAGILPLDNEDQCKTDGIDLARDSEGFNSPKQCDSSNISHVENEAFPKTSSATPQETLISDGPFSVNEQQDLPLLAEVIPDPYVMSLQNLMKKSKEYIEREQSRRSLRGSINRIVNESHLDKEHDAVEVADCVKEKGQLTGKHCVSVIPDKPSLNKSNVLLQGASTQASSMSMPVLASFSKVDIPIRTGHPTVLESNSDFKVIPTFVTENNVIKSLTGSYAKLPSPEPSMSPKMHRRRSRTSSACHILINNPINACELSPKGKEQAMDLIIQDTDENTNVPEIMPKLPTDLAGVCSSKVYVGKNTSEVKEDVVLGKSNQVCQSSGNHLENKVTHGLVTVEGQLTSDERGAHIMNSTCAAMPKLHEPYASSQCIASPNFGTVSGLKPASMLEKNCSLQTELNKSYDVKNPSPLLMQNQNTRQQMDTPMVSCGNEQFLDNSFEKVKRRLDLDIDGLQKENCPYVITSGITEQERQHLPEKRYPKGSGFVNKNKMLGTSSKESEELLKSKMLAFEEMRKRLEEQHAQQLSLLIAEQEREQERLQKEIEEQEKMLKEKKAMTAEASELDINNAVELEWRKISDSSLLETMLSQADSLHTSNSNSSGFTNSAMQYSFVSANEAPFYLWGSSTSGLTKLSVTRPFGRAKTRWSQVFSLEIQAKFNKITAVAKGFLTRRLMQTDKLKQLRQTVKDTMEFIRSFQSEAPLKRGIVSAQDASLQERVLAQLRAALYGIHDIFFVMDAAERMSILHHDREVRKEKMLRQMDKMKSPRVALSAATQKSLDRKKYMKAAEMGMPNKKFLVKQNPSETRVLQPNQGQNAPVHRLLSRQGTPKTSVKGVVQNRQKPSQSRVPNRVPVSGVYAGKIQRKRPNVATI
UniProt Q6P4H8, sequence (Q6P4H8 whole entry, looked up): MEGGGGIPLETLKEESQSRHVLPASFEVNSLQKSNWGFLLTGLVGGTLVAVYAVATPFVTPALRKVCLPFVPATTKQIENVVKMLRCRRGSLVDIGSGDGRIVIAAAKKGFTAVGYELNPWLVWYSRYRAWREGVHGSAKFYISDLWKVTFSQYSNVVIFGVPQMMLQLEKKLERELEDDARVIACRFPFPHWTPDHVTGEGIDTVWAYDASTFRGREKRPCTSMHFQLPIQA
UniProt Q16581, sequence (Q16581 whole entry, looked up): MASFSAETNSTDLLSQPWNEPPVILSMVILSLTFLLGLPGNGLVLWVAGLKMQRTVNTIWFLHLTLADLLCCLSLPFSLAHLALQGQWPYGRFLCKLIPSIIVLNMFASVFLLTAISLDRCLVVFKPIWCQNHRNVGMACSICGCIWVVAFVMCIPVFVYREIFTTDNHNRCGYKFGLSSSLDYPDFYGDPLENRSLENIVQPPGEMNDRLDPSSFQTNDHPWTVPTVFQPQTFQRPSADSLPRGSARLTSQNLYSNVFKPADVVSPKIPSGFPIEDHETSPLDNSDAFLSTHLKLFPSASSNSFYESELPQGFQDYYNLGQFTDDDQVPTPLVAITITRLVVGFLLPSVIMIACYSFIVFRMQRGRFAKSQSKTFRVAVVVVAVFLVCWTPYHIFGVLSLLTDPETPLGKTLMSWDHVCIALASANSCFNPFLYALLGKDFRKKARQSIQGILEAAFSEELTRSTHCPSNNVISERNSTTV
UniProt Q6ZRI6, sequence (Q6ZRI6 whole entry, looked up): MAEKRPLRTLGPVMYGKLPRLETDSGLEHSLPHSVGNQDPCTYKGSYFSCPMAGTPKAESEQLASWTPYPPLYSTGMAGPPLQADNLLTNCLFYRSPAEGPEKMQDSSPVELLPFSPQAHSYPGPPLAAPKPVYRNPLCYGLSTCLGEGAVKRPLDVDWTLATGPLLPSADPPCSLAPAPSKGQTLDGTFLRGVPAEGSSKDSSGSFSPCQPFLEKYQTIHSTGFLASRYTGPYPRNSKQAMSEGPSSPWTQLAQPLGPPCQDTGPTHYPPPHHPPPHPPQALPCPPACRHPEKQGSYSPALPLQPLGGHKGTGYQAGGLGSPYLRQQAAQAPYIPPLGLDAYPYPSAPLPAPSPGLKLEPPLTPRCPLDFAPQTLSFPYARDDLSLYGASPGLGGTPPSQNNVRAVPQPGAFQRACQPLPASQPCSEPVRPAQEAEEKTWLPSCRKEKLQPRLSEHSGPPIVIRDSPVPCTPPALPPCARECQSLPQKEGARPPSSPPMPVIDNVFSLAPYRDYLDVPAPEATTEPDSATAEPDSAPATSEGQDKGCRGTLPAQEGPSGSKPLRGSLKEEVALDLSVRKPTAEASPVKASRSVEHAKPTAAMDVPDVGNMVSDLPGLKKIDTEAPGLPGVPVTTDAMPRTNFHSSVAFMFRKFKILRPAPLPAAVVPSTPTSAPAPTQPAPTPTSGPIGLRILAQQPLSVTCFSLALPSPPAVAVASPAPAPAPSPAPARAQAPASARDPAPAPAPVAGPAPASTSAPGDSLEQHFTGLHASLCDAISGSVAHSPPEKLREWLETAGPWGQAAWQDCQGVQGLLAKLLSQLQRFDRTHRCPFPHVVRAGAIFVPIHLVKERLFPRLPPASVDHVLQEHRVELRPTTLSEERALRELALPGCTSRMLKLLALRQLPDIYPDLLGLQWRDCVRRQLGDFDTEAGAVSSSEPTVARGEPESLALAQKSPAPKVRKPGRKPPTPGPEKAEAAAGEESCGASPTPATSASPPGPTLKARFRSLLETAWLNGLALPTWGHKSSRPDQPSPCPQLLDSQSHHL
UniProt Q6TDU7, sequence (Q6TDU7 whole entry, looked up): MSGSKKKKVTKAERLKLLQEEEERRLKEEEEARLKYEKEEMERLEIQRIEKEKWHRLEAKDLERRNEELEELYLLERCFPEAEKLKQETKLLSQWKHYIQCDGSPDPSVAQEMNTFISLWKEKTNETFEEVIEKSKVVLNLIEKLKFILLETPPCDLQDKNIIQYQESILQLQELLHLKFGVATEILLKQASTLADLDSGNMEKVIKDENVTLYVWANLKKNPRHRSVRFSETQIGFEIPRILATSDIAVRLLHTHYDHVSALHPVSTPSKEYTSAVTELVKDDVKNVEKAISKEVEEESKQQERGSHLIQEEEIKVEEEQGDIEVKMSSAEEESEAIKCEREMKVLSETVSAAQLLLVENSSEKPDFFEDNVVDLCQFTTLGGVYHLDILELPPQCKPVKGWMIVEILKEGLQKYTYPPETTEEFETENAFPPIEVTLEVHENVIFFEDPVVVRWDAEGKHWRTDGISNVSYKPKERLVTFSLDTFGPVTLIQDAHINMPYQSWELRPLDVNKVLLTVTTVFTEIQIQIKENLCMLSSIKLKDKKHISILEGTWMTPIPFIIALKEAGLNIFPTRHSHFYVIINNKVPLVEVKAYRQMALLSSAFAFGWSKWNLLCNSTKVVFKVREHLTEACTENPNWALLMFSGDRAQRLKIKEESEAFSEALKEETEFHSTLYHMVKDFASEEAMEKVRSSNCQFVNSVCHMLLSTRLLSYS
UniProt Q96SZ6, sequence (Q96SZ6 whole entry, looked up): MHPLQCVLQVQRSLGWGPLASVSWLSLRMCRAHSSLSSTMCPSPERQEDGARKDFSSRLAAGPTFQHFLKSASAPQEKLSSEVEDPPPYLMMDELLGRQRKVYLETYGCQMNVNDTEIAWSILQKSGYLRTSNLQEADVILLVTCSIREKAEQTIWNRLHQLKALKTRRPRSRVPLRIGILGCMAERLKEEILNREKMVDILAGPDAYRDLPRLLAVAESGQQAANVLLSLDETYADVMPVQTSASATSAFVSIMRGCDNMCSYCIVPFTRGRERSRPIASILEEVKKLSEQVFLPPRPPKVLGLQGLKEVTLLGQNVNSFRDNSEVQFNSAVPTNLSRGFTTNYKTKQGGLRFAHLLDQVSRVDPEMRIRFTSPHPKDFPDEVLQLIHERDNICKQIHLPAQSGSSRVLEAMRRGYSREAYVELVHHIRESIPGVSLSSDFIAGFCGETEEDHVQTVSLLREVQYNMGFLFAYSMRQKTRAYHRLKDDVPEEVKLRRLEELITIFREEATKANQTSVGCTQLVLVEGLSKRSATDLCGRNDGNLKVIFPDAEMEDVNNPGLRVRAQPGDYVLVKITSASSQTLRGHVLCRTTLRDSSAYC
UniProt Q53HL2, sequence (Q53HL2 whole entry, looked up): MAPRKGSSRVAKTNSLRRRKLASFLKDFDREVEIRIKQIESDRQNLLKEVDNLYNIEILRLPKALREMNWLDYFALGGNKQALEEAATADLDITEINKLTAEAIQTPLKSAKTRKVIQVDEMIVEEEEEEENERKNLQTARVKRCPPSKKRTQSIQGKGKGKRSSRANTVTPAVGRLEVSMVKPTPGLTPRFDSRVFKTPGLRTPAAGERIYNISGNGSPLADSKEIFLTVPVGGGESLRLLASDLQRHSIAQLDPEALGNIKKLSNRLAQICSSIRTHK

| Target | log2 fold change (pictilisib) | log2 fold change (crizotinib) | log2 fold change [1] | log2 fold change (duvelisib) | log2 fold change (gandotinib) | log2 fold change (tozasertib) | log2 fold change (doramapimod) | log2 fold change (bafetinib) | log2 fold change [2] | log2 fold change (nilotinib) | log2 fold change [3] | log2 fold change (dasatinib) | log2 fold change [4] | log2 fold change [5] | log2 fold change (quisinostat) | log2 fold change (tipifarnib) | log2 fold change [6] | log2 fold change [7] | log2 fold change (lapatinib) | log2 fold change [8] |
| --- | --- | --- | --- | --- | --- | --- | --- | --- | --- | --- | --- | --- | --- | --- | --- | --- | --- | --- | --- | --- |
| CDK17 isoform 2 (UniProt Q00537) | -0.008 | 0.026 | 0.096 | -0.04 | 0.042 | -0.113 | 0.15 | -0.033 | -0.359 | 0.061 | 0.117 | -0.068 | 0.096 | 0.011 | -0.069 | -0.423 | -0.057 | 0.068 |  |  |
| CCP110 (UniProt O43303) | -0.085 | -0.006 |  | 0.084 |  | -0.009 | 0.009 | -0.053 |  |  |  | 0.063 |  | -0.01 | -0.062 |  | 0.107 | 0.055 |  |  |
| C3AR1 (UniProt Q16581) | -0.023 | 0.02 | -0.025 |  | 0.043 |  | -0.01 | 0.111 | 0.099 | -0.026 | 0.286 |  | -0.111 |  | 0.065 | -0.036 | -0.033 |  |  |  |
| CDAN1 (UniProt H3BPZ6) |  | 0.118 |  |  |  |  | 0.059 |  |  |  |  |  |  |  | 0.093 |  | 0.056 |  |  |  |
| CDK5RAP1 (UniProt Q96SZ6) | 0.184 | -0.027 | 0.051 | -0.044 | 0.071 | 0.015 | 0 | 0.018 | -0.009 | -0.007 | 0.002 | 0.037 | 0.019 | 0.011 | 0.049 | -0.002 | -0.004 | -0.013 |  |  |
| CDKL5 (UniProt O76039) |  | -0.167 | -0.128 | 0.073 | 0.537 | 0.024 | -0.057 |  | -0.073 |  |  | -0.095 |  | 0.188 | -0.283 |  | -0.002 |  | -0.207 | 0.069 |
| BUD13 (UniProt Q9BRD0) | 0.104 | -0.044 | -0.053 | 0.08 | 0.045 | 0.008 | 0.014 | -0.134 | 0.114 | -0.036 | 0.111 | -0.094 | 0 | 0.019 | -0.044 | 0.028 | -0.014 | -0.019 |  |  |
| CCDC130 (UniProt P13994) | -0.003 | -0.689 |  |  |  | 0.055 | 0.617 | -0.119 |  |  |  |  |  |  | -0.583 |  | -0.183 | 0.259 |  |  |
| BBS7 (UniProt Q8IWZ6) |  | -0.036 | 0.003 | 0.039 | 0.072 | 0.021 | 0.151 |  | -0.119 | -0.039 | 0.065 | -0.061 | -0.03 | 0.489 (active) | 0.06 | -0.133 | -0.044 | 0.14 |  |  |
| CCND3 (UniProt P30281) | -0.01 | -0.083 | -0.175 | 0.015 | -0.022 | 0.073 | 0.101 | 0.003 | 0.096 | -0.061 | -0.015 | -0.08 | 0.042 | 0.137 | -0.05 | -0.062 | -0.003 | -0.057 |  |  |
| CDCA8 (UniProt Q53HL2) | 0.072 |  | 0.319 | 0.031 | -0.031 | -0.047 |  | -0.217 | -0.128 | 0.03 | -0.002 | 0.012 | -0.277 | -0.011 |  | 0.046 |  | -0.051 |  |  |
| ATPSCKMT (UniProt Q6P4H8) | -0.113 | -0.039 |  | -0.036 |  | -0.219 | 0.022 | -0.034 |  |  |  | 0.052 |  | -0.021 | 0.018 |  | 0.001 |  |  |  |
| C8orf88 (UniProt P0DMB2) | 0.028 | 0.038 | 0.054 | 0.058 | -0.017 |  | -0.004 | -0.016 | -0.095 |  |  | 0.07 |  | -0.134 | -0.042 |  | -0.011 | 0.084 |  |  |
| CHD4, A0A2R8Y521 |  |  |  | 0.006 |  | 0.081 |  |  |  | -0.125 | -0.088 | -0.09 | -0.156 | -0.247 |  | 0.391 |  |  | 0.025 | -0.174 |
| CCAR2 (UniProt G3V119) |  |  |  |  |  |  |  |  |  |  |  |  |  |  |  |  |  |  | -0.12 | -0.015 |
| CASC1 (UniProt Q6TDU7) | -0.06 |  | -0.175 |  | 0.058 |  |  | 0.953 | 0.095 |  |  |  |  |  |  |  |  |  |  |  |
| C15orf39 (UniProt Q6ZRI6) | -0.04 | 0.043 | 0.025 | -0.049 | -0.076 | 0.097 | 0 | 0.19 | -0.055 | 0.074 | -0.006 | -0.059 | 0.019 | 0.034 | -0.017 | -0.015 | 0.053 | 0.184 |  |  |
| CAPNS1 (UniProt K7ES78) |  | 0.158 |  | 0.17 |  |  | -0.08 |  |  |  |  | -0.027 |  | -0.006 | 0.247 |  | -0.002 | -0.099 | 0.162 | 0.053 |
| BMT2 (UniProt Q1RMZ1) |  |  | 0.116 |  | -0.124 |  |  |  | -0.056 | 0.172 | -0.923 (active) |  | 0.134 |  |  | 0 |  |  |  |  |
| CAD (UniProt H7BZB3) |  |  | 0.069 |  | 0.036 | -0.062 |  |  | 0.057 |  |  |  |  |  |  |  |  | 0.551 (active) |  |  |
| ATG10 (UniProt Q9H0Y0) | -0.051 | -0.008 | 0.021 | 0.065 | -0.023 | -0.087 | -0.014 | 0.012 | 0.063 | -0.064 | 0.026 | 0.043 | -0.16 | -0.068 | 0.015 | 0.125 | -0.01 | 0.016 |  |  |
